According to PubChem BioAssay:
A number with no mark means an inactive call. The source made the active and inactive calls. Cut-off read from the data, not from the text of the source, unless noted: active = inhibition above about 36%; inactive = the rest.

Tests used:
[1] = system: transactivating tegument protein VP16 (Human herpesvirus 1); test: VP16 transactivation reporter inhibitors, counter-screen for SRC2 inhibitor project, cell-based, luminescence, single concentration (AID 652007); conditions: cell-based VP16 transactivation luciferase reporter, at 8.9 µM, active compounds read high
[2] = target: Nuclear receptor coactivator 2 (Homo sapiens) (UniProt Q15596); test: SRC2 coactivator transcriptional activity inhibitors, confirmation, cell-based, luminescence, HEK293, triplicate (AID 652008;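 active = mean inhibition above 46.5%, the solvent-only control mean plus 3 SD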;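 note: 0% = DMSO-treated cells and 100% = Gossypol at 36 µM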); conditions: HEK293 GAL4-SRC2 luciferase reporter, at 8.9 µM, active compounds read high
Sequence of Nuclear receptor coactivator 2 (Homo sapiens) (Q15596 whole entry, looked up, the tested form may be a part): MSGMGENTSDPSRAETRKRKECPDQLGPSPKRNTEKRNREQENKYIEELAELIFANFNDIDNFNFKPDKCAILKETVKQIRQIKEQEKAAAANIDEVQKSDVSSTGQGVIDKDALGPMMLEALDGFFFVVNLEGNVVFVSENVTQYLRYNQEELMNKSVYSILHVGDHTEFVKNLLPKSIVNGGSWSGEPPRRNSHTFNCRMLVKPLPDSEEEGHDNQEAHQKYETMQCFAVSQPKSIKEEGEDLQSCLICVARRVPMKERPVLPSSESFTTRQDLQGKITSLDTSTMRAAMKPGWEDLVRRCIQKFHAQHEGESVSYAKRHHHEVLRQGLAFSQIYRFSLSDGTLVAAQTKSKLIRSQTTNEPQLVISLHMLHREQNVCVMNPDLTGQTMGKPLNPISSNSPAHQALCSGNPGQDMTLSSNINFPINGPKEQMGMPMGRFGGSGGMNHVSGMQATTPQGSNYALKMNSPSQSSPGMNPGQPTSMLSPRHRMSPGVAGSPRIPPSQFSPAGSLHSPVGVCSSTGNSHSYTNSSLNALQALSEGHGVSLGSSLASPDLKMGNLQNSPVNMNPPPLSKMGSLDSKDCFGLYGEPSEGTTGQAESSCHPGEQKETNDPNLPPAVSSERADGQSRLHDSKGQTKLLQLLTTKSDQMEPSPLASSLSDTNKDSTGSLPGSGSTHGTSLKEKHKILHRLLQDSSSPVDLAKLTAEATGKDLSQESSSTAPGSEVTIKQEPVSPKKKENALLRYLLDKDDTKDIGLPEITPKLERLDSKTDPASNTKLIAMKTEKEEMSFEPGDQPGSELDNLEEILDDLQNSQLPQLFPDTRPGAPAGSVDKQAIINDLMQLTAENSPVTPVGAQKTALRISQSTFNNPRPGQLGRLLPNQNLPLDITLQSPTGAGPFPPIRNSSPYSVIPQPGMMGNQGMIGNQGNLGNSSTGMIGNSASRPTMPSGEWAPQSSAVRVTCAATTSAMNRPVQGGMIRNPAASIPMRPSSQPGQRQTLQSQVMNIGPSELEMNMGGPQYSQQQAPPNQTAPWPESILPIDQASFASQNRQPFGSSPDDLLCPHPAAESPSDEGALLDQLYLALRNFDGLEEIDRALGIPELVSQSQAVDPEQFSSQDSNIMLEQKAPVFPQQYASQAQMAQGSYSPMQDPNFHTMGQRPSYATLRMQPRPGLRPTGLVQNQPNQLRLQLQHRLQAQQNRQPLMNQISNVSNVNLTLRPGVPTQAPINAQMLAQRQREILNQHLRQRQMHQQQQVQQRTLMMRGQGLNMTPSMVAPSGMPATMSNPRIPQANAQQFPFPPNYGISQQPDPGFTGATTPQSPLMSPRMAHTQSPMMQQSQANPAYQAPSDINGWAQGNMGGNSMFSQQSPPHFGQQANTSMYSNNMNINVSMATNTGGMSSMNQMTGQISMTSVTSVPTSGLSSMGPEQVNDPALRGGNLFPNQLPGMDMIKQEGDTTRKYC

| Compound | inhibition [1] | inhibition [2] |
| --- | --- | --- |
| C=CS(=O)(=O)N(Cc1ccc(F)cc1)C(=C)C(=O)OC | 33.7% | -13.2% |
| CSC1=C(C#N)C(c2ccc3c(c2)OCO3)C2=C(CCCC2=O)N1 (configuration not stated) | 0.63% | -1.64% |
| Cc1nnc(NC(=O)c2nc(S(=O)(=O)Cc3ccccc3)ncc2Cl)s1 | 1.66% | 22.4% |
| C=CS(=O)(=O)N(Cc1ccc(C)cc1)[C@@H](CO)C(=O)OC | 17.1% | 63.8% (active) |
| Cc1ccc(NC(=O)COC(=O)C2=NN(c3ccccc3)C(=O)CC2)c(Br)c1 | -16.2% | -37.9% |
| CCCCCc1ccc(-c2ccc(/C=C/C(=O)O)cc2)nc1 | -23.1% | 60.2% (active) |
| COc1cccc(NC(=O)Nc2nnc(CC(=O)NCc3ccccc3)s2)c1 | -17.5% | 24.5% |
| CCn1c(Oc2ccccc2)nc2c1c(=O)n(C)c(=O)n2C | 8.01% | 42.6% |
| c1c2c(cc3sc(N4CCCCC4)nc13)OCCO2 | -48.9% | 7.6% |
| O=C(Nc1ccnn1C1CCN(C(=O)c2ccc(Cl)cc2)CC1)C1CC1 | -6.97% | -7.33% |
| COCCN(C(=O)Cc1ccc(S(=O)(=O)N2CCOCC2)s1)c1c(N)n(CC(C)C)c(=O)[nH]c1=O | 1.4% | -13.1% |
| CCCCC(=O)NC(c1ccccc1OC)c1ccc2cccnc2c1O (configuration not stated) | -16.1% | 28.1% |
| COc1ccc(OCCNC(=O)c2ccc3nc(C)c(N(C)C(=O)CCc4ccccc4)n3c2)cc1 | -12.5% | 2.8% |
| Cc1ccc(C(=O)NCc2cccc(C(F)(F)F)c2)cc1S(=O)(=O)N1CCCCC1 | -7.82% | -8.4% |
| Cc1onc(-c2ccccc2Cl)c1C(=O)N1CCC(Cc2ccccc2)CC1 | 9.05% | 10.1% |
| Cc1nc(SCCC(=O)O)c2cc(-c3ccccc3)sc2n1 | 48.6% (active) | 80.1% (active) |
| CS(=O)(=O)Nc1cccc(NC(=O)C2Cc3c(-c4cccc(F)c4)ccnc3O2)c1 (configuration not stated) | 21.8% | 36.3% |
| CCCC(CCC)C(=O)Nc1ccc2c(c1)N(C(=O)CN1CCN(C)CC1)c1ccccc1CC2 | -0.11% | -4.28% |
| CCCC1=Nc2cc(C(=O)NCCCOCC)ccc2Sc2ccccc21 | -2.83% | 15.5% |
| CCCNC(=O)c1ccc(N2CCC3(CC2)CC(c2cccc(Br)c2)=NO3)c([N+](=O)[O-])c1 | 8% | 7.7% |
| CSc1nnc(NC(=O)c2nc(S(=O)(=O)Cc3ccc(C)cc3)ncc2Cl)s1 | 36.7% (active) | 55.7% (active) |
| CC(C)c1ccc(/C=C2\CC/C(=C\C=N\N(C)C)C2=O)cc1 | -56.7% | -2.89% |
| CCOC(=O)C1CCN(c2ncnc3c2cnn3-c2ccc(OC)cc2)CC1 | -22.3% | 39.2% |
| COc1ccc(/C=C2\SC(=S)N(CCCC(=O)NNC(=O)c3ccccc3O)C2=O)cc1 | 89.9% (active) | 93.1% (active) |

| Compound | inhibition [1] | inhibition [2] |
| --- | --- | --- |
| Cn1c(=N)n(CC(=O)c2ccc(F)cc2)c2ccccc21 | -28.2% | -22.8% |
| COc1cc(OC)cc(C2=Cc3ccc(OC)cc3C(CC(C)=O)N2c2ccc(C#CC3(O)CCCCC3)cc2)c1 (configuration not stated) | -2.24% | 19.6% |
| COc1ccc(NC(=O)C2(C)Cc3c(-c4cccc(C(F)(F)F)c4)ccnc3O2)cn1 (configuration not stated) | -0.87% | -0.12% |
| O=C(Cc1ccc(-c2ccccc2)cc1)NNC(=S)NCc1ccco1 | -22.3% | -9.18% |
| COc1ccc(CC(=O)NNC(=O)c2ccc(Br)o2)cc1 | -9.53% | -27.1% |
| C=CCNc1nc2ccccc2nc1NS(=O)(=O)c1ccc(Cl)cc1 | -13.4% | -1.65% |
| CCOc1ccc(-c2cc(CCCC(=O)NCCc3ccc(OC)c(OC)c3OC)no2)cc1 | 12.8% | 34.7% |
| O=C(Nc1nccs1)c1cc([N+](=O)[O-])ccc1Cl | 12.7% | 42.9% |
| Nc1nonc1C(=O)NCCNCc1cc(Br)ccc1OCc1ccc(F)cc1 | 1.07% | 1.86% |
| Cc1nn(-c2ccccc2)c(N2CCCC2)c1/C=N/NC(=O)c1cccc(S(=O)(=O)Nc2ccc(Cl)cc2)c1 | -8.85% | -16.7% |
| CC(=O)n1cc(N(C(=O)CCl)c2ccccc2)c2ccccc21 | 51.8% (active) | 50.5% (active) |
| Cc1csc(NC(=O)CSc2ccc([N+](=O)[O-])cn2)n1 | -0.96% | -30.9% |
| COc1cccc(-c2nc(-c3ccccn3)no2)c1 | -20.4% | 24.9% |
| CCS(=O)(=O)c1ncc(Cl)c(C(=O)Nc2ccc(S(=O)(=O)N(C)c3ccccc3)cc2)n1 | 65.2% (active) | 98% (active) |
| Cc1cccc(C(=O)N2CCC(Cc3ccccc3)CC2)c1[N+](=O)[O-] | 14.4% | 38.3% |
| Cc1cccc(NS(=O)(=O)c2ccc(C)c(C(=O)NC3CCN(Cc4ccccc4)CC3)c2)c1 | 8.2% | 6.89% |
| CCS(=O)(=O)c1ncc(Cl)c(C(=O)Nc2ccc(S(=O)(=O)N3CCC(C)CC3)cc2)n1 | 89.9% (active) | 86.7% (active) |
| O=C(COc1ccc2c(c1)CCC2)Nc1ccccn1 | 2.76% | 41% |
| Cc1nc(SCc2cccc(C(=O)O)c2)nc2c1CCCC2 | 4.6% | 56.6% (active) |
| O=C(CSc1nc2nc(-c3cccs3)cc(C(F)(F)F)c2c(=O)[nH]1)C(F)(F)F | -28.3% | 10% |
| COC(=O)c1c(NC(=O)CCCC(=O)O)sc2c1CCCCC2 | 29.6% | 53.8% (active) |
| COc1cccc(NC(=O)N2CCc3nc(Nc4ccc(C(C)C)cc4)ncc3C2)c1 | -73.3% | 7.35% |
| CC(C)CNC(=O)COC(=O)c1c2c(nc3ccccc13)CCC2 | 9.25% | 11.4% |
| CCc1sc(NC(=O)CN2CCOCC2)nc1-c1ccccc1 | -0.48% | -0.93% |

| Compound | inhibition [1] | inhibition [2] |
| --- | --- | --- |
| CCS(=O)(=O)c1ncc(Cl)c(C(=O)Nc2ccc(C)cc2)n1 | 1.43% | 0.68% |
| CC(C)(C)c1ccc(NC(=O)COc2ccc(-n3ccnc3)cc2)cc1 | 10.3% | 61.8% (active) |
| CC(=O)Nc1nc(-c2ccc3c(c2)CCN3C(=O)C2CC2)c(C)s1 | 13.2% | 49.3% (active) |
| CCOC(=O)C1CCN(S(=O)(=O)c2ccc(NC(=O)OC)cc2)CC1 | -1.65% | -1.21% |
| CCS(=O)(=O)c1cc([N+](=O)[O-])c(Sc2ccccc2NC(C)=O)s1 | -21% | -26.1% |
| O=C(O)c1ccccc1C=NN1CCCCCC1 | -9.35% | -24.3% |
| O=C(N/N=C/c1ccc(O)cc1)c1[nH]c2ccc(Br)cc2c1-c1ccccc1 | -15.2% | -7.94% |
| Cc1nnc(NC(=O)c2nc(S(=O)(=O)Cc3ccccc3C)ncc2Cl)s1 | 42% (active) | 49.7% (active) |
| Cc1ccc2c(c1)N(C(=O)CCC(=O)NCCCN1CCN(C)CC1)CC(C)O2 (configuration not stated) | -11.4% | -10.8% |
| Cc1onc(C(=O)N2CCC(Cc3ccccc3)CC2)c1[N+](=O)[O-] | -1.3% | 5.37% |
| O=C1N(Cc2cccc(Cl)c2)C[C@@H]2C[C@@H](c3cccc4cccnc34)N3CCC[C@@]123 | -2.19% | -23.5% |
| CC1=CC(C)(C)Nc2ccc(OC(=O)CN3C(=O)c4ccccc4C3=O)cc21 | -37.1% | 26.9% |
| Cn1nnnc1Sc1ncnc2scc(-c3ccc(Br)cc3)c12 | 25% | 37.2% |
| COC(=O)c1cc(=O)n(-c2ccccc2)c(=Nc2ccccc2)s1 | 8.44% | 24.4% |
| O=C1C=CC2C3C(=O)N(c4ccccc4)C(=O)C3C1N2Cc1ccccc1 (configuration not stated) | 30.5% | 65.9% (active) |
| COc1cc(C(=O)NCc2ccncc2)cc(Br)c1OCc1ccccc1 | 0.29% | 36.2% |
| c1ccc(-n2nnnc2Oc2ccc(-n3ccnc3)cc2)cc1 | -16.2% | 1.01% |
| COc1cc(SC)ccc1C(=O)Nc1ncc(C)s1 | 10.3% | 24% |
| COc1ccc([N+](=O)[O-])c(S(=O)(=O)c2ccc(Cl)cc2)n1 | 8.89% | 52.3% (active) |
| CC(=NCc1ccco1)c1c(C)[nH]n(-c2nc3ccccc3s2)c1=O | -24% | 14.3% |
| CN(c1ccccc1)S(=O)(=O)c1ccc(Cl)c(C(=O)Nc2ccncc2)c1 | 0.61% | 29.7% |
| COc1ccc2nc(NC(=O)C3CCN(S(=O)(=O)c4cccc5nsnc45)CC3)sc2c1 | 39.9% (active) | 52.5% (active) |
| CC(=O)Nc1ccc(Nc2nc(C)c([N+](=O)[O-])c(N(C)c3ccccc3)n2)cc1 | 32.4% | 49.2% (active) |
